Screen size: about 310,000 compounds; about 14,000 (4.5%) showed an effect of 50% or more. The effect is printed as a negative number. Only a selection was taken, and strong results are over-represented in it overall.
target: human ether-à-go-go-related gene (hERG) potassium channel (human, UniProt Q12809); assay: primary screen, population patch clamp on CHO cells stably expressing hERG; higher = less effect of the substance
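Note: peak tail current of the secondary pulse compared with the same well before compound.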

Sequence of human ether-à-go-go-related gene (hERG) potassium channel (Q12809 whole entry, looked up): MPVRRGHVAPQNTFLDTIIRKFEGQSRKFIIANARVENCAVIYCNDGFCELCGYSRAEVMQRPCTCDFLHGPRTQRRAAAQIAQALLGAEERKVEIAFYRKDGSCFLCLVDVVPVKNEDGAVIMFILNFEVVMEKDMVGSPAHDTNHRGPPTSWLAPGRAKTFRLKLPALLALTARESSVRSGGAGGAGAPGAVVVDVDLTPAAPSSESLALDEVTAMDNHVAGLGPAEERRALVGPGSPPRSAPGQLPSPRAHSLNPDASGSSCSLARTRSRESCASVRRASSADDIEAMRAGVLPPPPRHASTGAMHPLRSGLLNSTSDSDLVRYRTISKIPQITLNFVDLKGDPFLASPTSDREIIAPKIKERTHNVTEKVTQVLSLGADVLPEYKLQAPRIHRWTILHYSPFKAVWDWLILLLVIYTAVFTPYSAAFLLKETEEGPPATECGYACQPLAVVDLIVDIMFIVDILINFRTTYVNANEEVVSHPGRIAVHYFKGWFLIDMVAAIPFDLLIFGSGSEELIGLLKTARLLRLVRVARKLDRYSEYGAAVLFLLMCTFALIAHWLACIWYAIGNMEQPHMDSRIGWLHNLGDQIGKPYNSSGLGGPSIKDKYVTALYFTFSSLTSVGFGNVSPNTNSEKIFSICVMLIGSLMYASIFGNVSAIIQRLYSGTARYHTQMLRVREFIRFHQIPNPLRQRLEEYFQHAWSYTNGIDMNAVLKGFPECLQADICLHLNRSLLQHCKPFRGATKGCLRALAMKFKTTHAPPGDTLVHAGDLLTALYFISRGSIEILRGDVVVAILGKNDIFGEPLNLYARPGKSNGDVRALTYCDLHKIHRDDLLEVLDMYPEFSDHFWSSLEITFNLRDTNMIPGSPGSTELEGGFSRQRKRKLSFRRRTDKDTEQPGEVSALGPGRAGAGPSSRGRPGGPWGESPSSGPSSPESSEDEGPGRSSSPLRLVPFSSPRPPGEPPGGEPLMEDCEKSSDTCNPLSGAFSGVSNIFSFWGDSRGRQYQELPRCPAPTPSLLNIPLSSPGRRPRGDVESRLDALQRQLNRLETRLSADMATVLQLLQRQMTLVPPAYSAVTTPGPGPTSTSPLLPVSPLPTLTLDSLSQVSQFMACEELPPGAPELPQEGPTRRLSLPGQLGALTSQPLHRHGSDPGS

Going from `COc1ccc(CNC(=O)c2cnc3cc(C)ccn3c2=O)cc1` to `Cc1ccc(Cl)c(OC(=O)c2nn(C(C)C)c(=O)c3ccccc23)c1`, the “hERG current change (%, negative = inhibition) at 10uM” value rises from -8.79% to -2.19%.

Compared with `O=C(N/N=C/c1cccc2ccccc12)c1ccccc1Cl`, `CCCNC(=O)c1ccc2nc(-c3ccccc3)c(-c3ccccc3)nc2c1` is higher in “hERG current change (%, negative = inhibition) at 10uM” value: 8.63% for the first, 9.38% for the second.

Going from `Cc1cc(/C(O)=C2\C(=O)C(=O)N(CCN(C)C)C2c2ccncc2)ccc1OCc1ccccc1` (centres unmarked) to `COc1ccc(Cl)cc1NC(=O)CN(C)C(=O)c1ccc2c(c1)CC(c1ccccc1)OC2=O` (centres unmarked), the “hERG current change (%, negative = inhibition) at 10uM” value falls from 3.21% to -41.8%.

Going from `CCOc1ccc(NC(=O)CN(C)C(=O)c2ccc(C3SCCS3)cc2)cc1OCC` to `CCOc1ccc(NC(=O)CN(C)C(=O)c2ccc(NC3CC3)c([N+](=O)[O-])c2)cc1OCC`, the “hERG current change (%, negative = inhibition) at 10uM” value falls from -0.427% to -59%.

First: CCOc1ccc(NC(=O)CN(C)C(=O)c2ccc(N3CCCC3)c([N+](=O)[O-])c2)cc1OCC
Second: CN(CC(=O)Nc1cccc(F)c1)C(=O)c1ccc(N2CCCC2)c([N+](=O)[O-])c1
The “hERG current change (%, negative = inhibition) at 10uM” value of the first is lower: -49.1% for the first, -46.7% for the second.

First: CN(CC(=O)Nc1cccc(F)c1)C(=O)c1ccc(NC2CC2)c([N+](=O)[O-])c1
Second: COc1cccc(NC(=O)CN(C)C(=O)c2ccc(NC3CC3)c([N+](=O)[O-])c2)c1
The “hERG current change (%, negative = inhibition) at 10uM” value of the first is higher: -68.5% for the first, -73.4% for the second.

Compared with `COc1cccc(NC(=O)CN(C)C(=O)c2ccc(N3CCOCC3)c([N+](=O)[O-])c2)c1`, `COc1cccc(NC(=O)CN(C)C(=O)c2ccc(N3CCCCC3)c([N+](=O)[O-])c2)c1` is higher in “hERG current change (%, negative = inhibition) at 10uM” value: -37.6% for the first, -12.9% for the second.

Compared with `COc1cccc(NC(=O)CN(C)C(=O)c2ccc3c(c2)CC(c2ccccc2)OC3=O)c1` (centres unmarked), `COc1cccc(NC(=O)CN(C)C(=O)c2ccc3ccccc3c2)c1` is higher in “hERG current change (%, negative = inhibition) at 10uM” value: -66.9% for the first, 1.99% for the second.

First: CN(CC(=O)Nc1cccc(F)c1)C(=O)c1ccc(N2CCCCC2)c([N+](=O)[O-])c1
Second: COc1ccc(NC(=O)CN(C)C(=O)c2ccc(NC3CC3)c([N+](=O)[O-])c2)cc1
The “hERG current change (%, negative = inhibition) at 10uM” value of the first is higher: -8.94% for the first, -72.8% for the second.

Going from `O=C(O)CCC(=O)N(Cc1cccs1)Cc1cccs1` to `Cc1ccccc1CNC(=O)Nc1cccs1`, the “hERG current change (%, negative = inhibition) at 10uM” value rises from -2.07% to 3.67%.

First: COc1ccc(C(=O)Cn2nnc(-c3ccccc3NC(=O)C3CCCCC3)n2)cc1
Second: COC(=O)c1ccccc1NC(=O)N1CCCC1
The “hERG current change (%, negative = inhibition) at 10uM” value of the first is higher: 2.23% for the first, -11.9% for the second.

Compared with `O=c1cc(-c2ccccc2)[nH]c2ccc(F)cc12`, `S=c1[nH]nc(Cc2sc(-c3ccccc3)nc2-c2ccccc2)o1` is higher in “hERG current change (%, negative = inhibition) at 10uM” value: 5.52% for the first, 21.6% for the second.

First: Nn1c(SCC(=O)NC2CCCCC2)nnc1-c1ccco1
Second: O=C(CSc1nc2ncccc2[nH]1)NC1CCCC1
The “hERG current change (%, negative = inhibition) at 10uM” value of the first is lower: 4.3% for the first, 7.42% for the second.

Compared with `Cc1oc(-c2ccccc2)nc1CN1C(=O)C(C)N=C(c2ccccc2F)c2cc(Cl)ccc21` (centres unmarked), `Fc1ccccc1N1CCN(c2nc(-c3cccs3)nc3ccccc23)CC1` is higher in “hERG current change (%, negative = inhibition) at 10uM” value: -5.78% for the first, 8.57% for the second.

First: O=[N+]([O-])c1ccc(/C=N/Nc2nc(N3CCCCC3)nc(N3CCCCC3)n2)o1
Second: CCCN1CCN(c2nc(-c3cccs3)nc3ccccc23)CC1
The “hERG current change (%, negative = inhibition) at 10uM” value of the first is higher: -18.1% for the first, -68.6% for the second.

Compared with `CC(=O)Nc1ccc(S(=O)(=O)NCCC(=O)Nc2ccc(C)c(F)c2)cc1`, `CCN(CC(=O)Nc1ccc(NC(C)=O)cc1)C(=O)c1ccc(NC2CC2)c([N+](=O)[O-])c1` is lower in “hERG current change (%, negative = inhibition) at 10uM” value: -0.433% for the first, -46.1% for the second.

Compared with `O=C(Nc1cccc2cccnc12)c1ccc(Br)cc1Br`, `CC(C)NC(=O)c1cc(-c2ccco2)nn1-c1ccc(Cl)cc1` is lower in “hERG current change (%, negative = inhibition) at 10uM” value: 21.6% for the first, -27.4% for the second.

Compared with `COc1ccc(NC(=O)CN(C)C(=O)c2ccc(NS(=O)(=O)c3ccc(C)c([N+](=O)[O-])c3)cc2)cc1`, `COc1ccc(-c2nc3ccc(C(=O)NCCCN4CCOCC4)cc3nc2-c2ccc(OC)cc2)cc1` is higher in “hERG current change (%, negative = inhibition) at 10uM” value: -2.55% for the first, 9.44% for the second.

First: O=C(O)CC1SC(=O)NC1=O (centres unmarked)
Second: O=C(CSc1nn(-c2ccccc2)c(=S)s1)Nn1cnnc1
The “hERG current change (%, negative = inhibition) at 10uM” value of the first is lower: 4.76% for the first, 14.8% for the second.

Going from `Cc1cccc(-c2nc3ccc(C(=O)NCCN4CCN(C)CC4)cc3nc2-c2cccc(C)c2)c1` to `CCN1CCN(CCNC(=O)c2ccc3nc(-c4cccc(C)c4)c(-c4cccc(C)c4)nc3c2)CC1`, the “hERG current change (%, negative = inhibition) at 10uM” value falls from -11.7% to -73.9%.

First: Cc1nc2cc(C(=O)NCCN3CCOCC3)ccc2n1-c1ccc(F)cc1F
Second: CN1CCN(CCNC(=O)c2ccc3nc(-c4ccc(F)cc4)c(-c4ccc(F)cc4)nc3c2)CC1
The “hERG current change (%, negative = inhibition) at 10uM” value of the first is higher: -3.86% for the first, -50.6% for the second.

First: COc1cc(C(=O)N2CCC(c3nc(-c4cccnc4)no3)CC2)cc(OC)c1OC
Second: COc1ccc(N2CCN(c3nc(-c4cccs4)nc4ccccc34)CC2)cc1
The “hERG current change (%, negative = inhibition) at 10uM” value of the first is lower: -8.08% for the first, 14.4% for the second.

First: S=c1[nH]nc(COc2ccccc2)n1/N=C/c1ccc(Br)s1
Second: CCN1CCN(c2nc(-c3cccs3)nc3ccccc23)CC1
The “hERG current change (%, negative = inhibition) at 10uM” value of the first is higher: -18.8% for the first, -70.8% for the second.

Going from `COc1ccc(S(=O)(=O)N2CCN(C)CC2)cc1C` to `O=S(=O)(c1ccccc1)N1CCN(c2nc(-c3cccs3)nc3ccccc23)CC1`, the “hERG current change (%, negative = inhibition) at 10uM” value rises from 7.28% to 9.84%.

First: Cc1ccc(/C=N/NC(=O)Cn2cnc3ccccc32)o1
Second: c1csc(-c2nc(N3CCOCC3)c3ccccc3n2)c1
The “hERG current change (%, negative = inhibition) at 10uM” value of the first is higher: 3.48% for the first, -10.1% for the second.

Compared with `CN1CCN(c2nnc(-c3cccs3)c3ccccc23)CC1`, `CC1CCN(c2nnc(-c3cccs3)c3ccccc23)CC1` is higher in “hERG current change (%, negative = inhibition) at 10uM” value: -53.9% for the first, -41.6% for the second.

First: c1csc(-c2nnc(N3CCOCC3)c3ccccc23)c1
Second: CN1CCN(c2nc(-c3cccs3)nc3ccccc23)CC1
The “hERG current change (%, negative = inhibition) at 10uM” value of the first is higher: -32.1% for the first, -73.9% for the second.

Compared with `Oc1ccc(N2CCN(c3nc(-c4cccs4)nc4ccccc34)CC2)cc1`, `c1ccc(N2CCN(c3nc(-c4cccs4)nc4ccccc34)CC2)cc1` is lower in “hERG current change (%, negative = inhibition) at 10uM” value: 16.5% for the first, -8.84% for the second.

Reference: PMC4336329 (PLoS ONE, 2015)
